# Shown are actives, neighbours in structure and some others; about 3.7% of the full set was active somewhere.
# Ecoli rRNA inh: inhibitors of bacterial rRNA selective over humanized ribosomes | GFP signal change (wild-type ribosome), % (no concentration beside the values) | AID 720706 | E. coli WT GFP vs humanized-ribosome RFP mutants, fluorescence, 24 h; stronger effect = lower value; DMSO median 0, no signal -100 | 350,000 tested, 1.6% active;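 active = significant combined selectivity score with lowered wild-type GFP, culture density cut under 30%, mutant RFP and density less affected; inactive = any of these conditions unmet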
# esBAF inh: blocks esBAF chromatin remodeling in mouse ES cells. Bmi1-luciferase knock-in reporter, 24 h; 100% = twice the neutral-well signal. reporter increase, % at 12.5 µM. 350,000 tested, 2% active. AID 602393; in the data active = activation above about 40%; inconclusive = no clear call, values can overlap the other calls;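 also: 0% = median of the plate's neutral control wells and 100% = double that signal; a rise in the Bmi1 reporter signal indicates esBAF inhibition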
# AF4-AF9 inh: inhibitors of human MLL-AF4/AF9 interaction | P42568 | AlphaScreen, biotin-AF4 peptide binding to FLAG-AF9 | inhibition, % at 10 µM | 350,000 tested, 0.47% active | AID 651704;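 active = every replicate reaching a set inhibition limit, whatever the replicate mean, cut at about 25% in these data; inconclusive = mean inhibition reaches that limit but some replicates miss it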;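 also: 0% = plate neutral control median and 100% = total signal loss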
# Target sequence (P42568 whole entry, looked up): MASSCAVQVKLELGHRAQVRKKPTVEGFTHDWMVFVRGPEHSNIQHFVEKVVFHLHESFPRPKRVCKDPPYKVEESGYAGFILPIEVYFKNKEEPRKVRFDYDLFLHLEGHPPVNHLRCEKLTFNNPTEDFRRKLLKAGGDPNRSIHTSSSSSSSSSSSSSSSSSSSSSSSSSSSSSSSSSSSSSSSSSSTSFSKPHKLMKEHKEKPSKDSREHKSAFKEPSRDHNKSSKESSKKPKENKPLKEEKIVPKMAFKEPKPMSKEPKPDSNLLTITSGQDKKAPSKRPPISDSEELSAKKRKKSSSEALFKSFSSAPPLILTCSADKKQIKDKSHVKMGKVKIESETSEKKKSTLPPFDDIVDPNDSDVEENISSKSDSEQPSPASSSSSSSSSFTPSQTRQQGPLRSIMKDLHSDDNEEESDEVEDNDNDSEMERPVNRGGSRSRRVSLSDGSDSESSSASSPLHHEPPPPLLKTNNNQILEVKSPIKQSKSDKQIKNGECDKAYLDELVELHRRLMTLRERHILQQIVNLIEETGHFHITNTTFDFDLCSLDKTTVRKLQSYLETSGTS
# MITF TRPM1 HTS: activators of MITF-driven TRPM1 promoter activity in SK-MEL-5 cells. AID 588334. activation, % at 12.5 µM. SK-MEL-5 TRPM1-promoter luciferase, 24 h; % of positive control, neutral wells = 0. 300,000 tested, 0.75% active;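 active = mean activation of at least 80% with every replicate also reaching 80%; inconclusive = mean reaches 80% but some replicate falls short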;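 also: 0% = neutral control wells and 100% = parthenolide positive control wells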
# Wnt act: activates Wnt/beta-catenin signaling in a reporter cell assay; activator, plate reader; activation, % at 9.35 µM; 300,000 tested, 1.2% active; in the data active = activation above about 30%, passing the limit was not always enough; inconclusive = no clear call, values can overlap the other calls;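 also: 0% = neutral control wells and 100% = positive control wells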
# Starred values were filed as active, the others as inactive; ? = inconclusive; . = not tested or not shown; ! = a repeat was not active.
SMILES,Ecoli rRNA inh,esBAF inh,AF4-AF9 inh,MITF TRPM1 HTS,Wnt act
COc1cc(/C=C/C(=O)Nc2nc3ccc(S(=O)(=O)NC(C)C)cc3s2)cc(OC)c1OC,.,.,.,12.0,.
CC(C)Oc1ccc2c(=O)c(-c3ccccc3)coc2c1,4.8,35.0,-1.7,78.1,55.7*
CCc1sc(N2C(=O)C3C4CCC(C4=C(C)C)C3C2=O)nc1-c1ccccc1 (stereo not drawn),.,54.3*,.,-3.8,.
O=C(COc1ccccc1Cl)N1CCc2ccccc21,-0.9,64.2*,-1.3,66.3,21.1
Cc1cccc(N2CCN(C(=O)CNC(=O)c3cccc([N+](=O)[O-])c3)CC2)c1C,-19.0*,3.4,3.2,-15.9,0.6
CN(C)c1ccc(C(C(=O)NCc2ccccc2)N(Cc2ccco2)C(=O)c2snc(C(N)=O)c2N)cc1 (stereo not drawn),-1.3,-4.3,1.1,-13.0,-3.4
O=C1O[C@@H](c2ccc(O)cc2)Cc2cccc(O)c21,-4.5,6.3,-5.0,-14.6,-0.5
Cc1cc([N+](=O)[O-])ccc1NC(=O)/C=C/c1cccs1,.,.,.,70.1,35.0*
N=C(N)SCC1=CCS(=O)(=O)C1,9.6,.,-4.4,.,-2.0
Cc1cc(C)c(O)c(-c2cc(C(=O)NCCc3ccc(S(N)(=O)=O)cc3)[nH]n2)c1,-33.3*,0.2,9.4,13.6,-1.5
CCOC(=O)C(NC(=O)C1C(C)N1S(=O)(=O)c1ccc(C)cc1)C(=O)OCC (stereo not drawn),5.5,3.1,-0.6,4.3,-0.2
C[C@H](CO)N1C[C@H](C)[C@H](CN(C)Cc2ccccc2C(=O)O)Oc2cc(-c3ccccc3)ccc2S1(=O)=O,-3.1,0.9,2.2,.,.
C(=N\Nc1nc2ccccc2[nH]1)/c1ccc2c(c1)OCCO2,-1.2,.,.,.,34.7*
O=C(NC1CCCC1)c1cccc(S(=O)(=O)N2CCOCC2)c1,3.4,-0.9,5.9,-2.4,-2.2
COC(=O)COc1ccc(S(=O)(=O)NCCC2=CCCCC2)cc1C,-21.0*,0.1,-2.1,0.6,-1.9
O=C(O)c1cccc([N+](=O)[O-])c1C(=O)Nc1nc2ccccc2s1,6.6,.,-0.1,-12.9,0.7
COc1cccc2c(=O)c(C(=O)NCCc3ccccc3)c[nH]c12,-1.9,54.9*,3.9,.,12.3
C=CCOc1ccc(/C=N/O)cc1Cl,.,-10.9,.,-16.5,.
CCN(CC)c1ccc(/C=N/NC(=O)c2ccco2)c(O)c1,-39.3*,.,14.7,2.1,23.2
C[C@H](NC(=O)c1[nH]cnc1C(=O)Nc1ccccc1)C(=O)OC(C)(C)C,5.1,-0.9,47.0*,-5.0,-1.3
CCn1c2ccccc2c2nnc(SCC(=O)NCCOC)nc21,.,-4.2,.,-1.3,.
S=c1[nH]nc(-c2ccccc2)n1/N=C/c1cccs1,-18.9*,-0.1,.,-2.8,.
c1ccc(-c2cnc(C3CCCCC3)o2)cc1,26.1,52.8*,?,48.1,-0.4
Cc1cc(C)c(COCc2cc(/C=N/O)c(C)cc2C)cc1/C=N/O,-36.2*,7.3,-1.9,-2.9,1.4
CC(C)c1ccc(NC(=O)CSC(C)c2nc3ccccc3c(=O)[nH]2)cc1 (stereo not drawn),22.1,0.3,.,13.9,-0.6
SMILES,Ecoli rRNA inh,esBAF inh,AF4-AF9 inh,MITF TRPM1 HTS,Wnt act
CNCCC=C1c2ccccc2CCc2ccccc21,-42.4,-2.0,37.6*!,13.5,1.1
O/N=C1\CCCc2ccc3ccccc3c21,-38.5*,.,-1.8,.,6.4
O=C1NC[C@H](c2ccccc2)OC(=O)[C@@H](Cc2ccc(F)cc2)C/C=C\C[C@H]1CC(=O)N(CCO)Cc1ccccc1,-13.2,44.5*,-10.3,-19.9,5.9
COc1ccc(Cc2c(-c3ccc(OC)c(OC)c3)nc3ccc(C)cn23)c(C)c1,-32.5*,-6.7,2.8,.,-2.5
Cn1c(N)c(C(=O)COC(=O)CSc2ccccc2)c(=O)n(C)c1=O,-17.6*,.,7.2,-4.9,10.7
O=C(NCCN1CCOCC1)C1CCN(c2nc3ccccc3o2)CC1,-0.5,-5.3,40.3*,2.5,-1.1
O=C1CN(S(=O)(=O)c2ccc(F)cc2)CCN1,27.1,5.7,0.6,-14.7,-4.2
Cc1nc(-c2ccccn2)nc(SCC(=O)c2ccccc2)c1Cl,-22.6*,.,-5.2,.,0.6
CCn1c(=NC(=O)c2cccc(N3C(=O)CCC3=O)c2)sc2c(C)ccc(OC)c21,-10.4,.,-27.3,20.5,-0.5
CCOC(=O)C1(Cc2cccc(F)c2)CCN(Cc2c(C)nn(CC)c2C)CC1,8.4,.,1.9,1.3,-5.8
COc1ccc(/C=C/C(=O)c2ccc(OC)cc2OC)c(OC)c1,.,22.7,8.0,2.6,-1.2
O=c1[nH]c(=O)n(C2CC(O)C(CO)O2)cc1I (stereo not drawn),26.0,.,-0.4,.,2.4
CCN1CCN(CCCNC(=O)c2ccc3c(c2)N(Cc2ccccc2)CCS3)CC1,-2.8,-7.4,17.1,7.4,1.2
COC(=O)Cn1c(=O)c2c(n(Cc3ccccc3)c1=O)N/C(=C/c1ccc(OC)cc1)C2=O,-24.2,.,-1.8,-0.3,-2.2
CN1CCCN(C(=O)c2cc(-c3cccc4ccccc34)nc3ccccc23)CC1,-1.7,-3.5,2.4,7.9,46.8*
CCc1noc(C)c1C(=O)N1CCCC(C(=O)c2cc(F)ccc2OC)C1 (stereo not drawn),4.3,5.9,-1.6,3.2,2.1
C[C@@H]1CCCCO[C@@H](CN(C)Cc2ccccc2)[C@H](C)CN([C@H](C)CO)C(=O)c2cc(NC(=O)Nc3ccc4c(c3)OCO4)ccc2O1,2.1,1.1,30.9*,.,.
O=C(Nc1ccon1)c1ccc(OC2CCCC2)cc1,.,.,.,?,46.2*
O=C(NCC1COc2ccccc2O1)c1ccc(Br)s1 (stereo not drawn),10.5,42.2*,1.2,76.9,7.1
Cc1nc(-c2ccc(F)cc2)c(CC(=O)N(C)CC(=O)Nc2ccccc2Cl)s1,4.7,2.9,4.9,1.3,3.2
COc1cc(-c2nc(-c3cccc(C)c3)no2)cc(OC)c1OC,.,27.2,.,52.1,7.7
CCN(CC)CCOCCOc1cc(C)c(Cl)c(C)c1,.,-6.6,.,8.8,-0.4
COc1ccc(C(=O)N=c2sc3c(C)ccc(OC)c3n2C)cc1OC,17.2,36.3,3.3,99.0*,?
CC(=O)Oc1cc(C)cc2oc(=O)cc(-c3ccccc3)c12,-29.8,7.4,0.9,-1.7,-7.0
C[C@@H]1CN([C@@H](C)CO)C(=O)Cc2cc(NC(=O)NC3CCCCC3)ccc2O[C@H]1CN(C)S(=O)(=O)c1ccc(Cl)cc1,-1.1,1.4,1.6,.,.
Cc1ccc(-n2c(C)nc3oc4ccccc4c(=O)c3c2=O)cc1,.,55.8*,.,12.2,?
CNC(=O)C[C@H]1CC[C@H]2[C@H](COc3ccc(NC(=O)NC(C)C)cc3C(=O)N2C)O1,-0.7,2.1,.,.,.
Cn1c(N2CCN(C(c3ccccc3)c3ccccc3)CC2)nc2ccccc21,-26.2*,7.2,0.8,-2.4,-0.2
